“And” between values parts separate entries of the source, which are not always exact repeats. Equal entries are not always repeated. The whole screen tested about 350,000 compounds, of which about 700 (0.2%) were called active. The call rests on the fitted dose curve; in most records, active means well fitted inhibition curve with a large enough effect; inconclusive means small, poorly fitted or top-dose-only effect; inactive means flat fitted curve, though single readings scatter. The list comes from a sample in which actives are over-represented; it also holds similar structures and randomly drawn compounds. Bridge positions count the residues as written; N and C are the ends. Peptide text beside a SMILES is read from it.
target: RecQ-like DNA helicase BLM (Homo sapiens) (UniProt P54132); test: qHTS Assay for Inhibitors of Bloom's syndrome helicase (BLM); conditions: recombinant BLM DNA unwinding, fluorescence dequenching; series mostly up to 56.1 µM; activity change, negative = inhibition: at the top concentration; further: nearly all actives have a fitted effect of over 35% in size
Sequence (P54132 whole entry, looked up): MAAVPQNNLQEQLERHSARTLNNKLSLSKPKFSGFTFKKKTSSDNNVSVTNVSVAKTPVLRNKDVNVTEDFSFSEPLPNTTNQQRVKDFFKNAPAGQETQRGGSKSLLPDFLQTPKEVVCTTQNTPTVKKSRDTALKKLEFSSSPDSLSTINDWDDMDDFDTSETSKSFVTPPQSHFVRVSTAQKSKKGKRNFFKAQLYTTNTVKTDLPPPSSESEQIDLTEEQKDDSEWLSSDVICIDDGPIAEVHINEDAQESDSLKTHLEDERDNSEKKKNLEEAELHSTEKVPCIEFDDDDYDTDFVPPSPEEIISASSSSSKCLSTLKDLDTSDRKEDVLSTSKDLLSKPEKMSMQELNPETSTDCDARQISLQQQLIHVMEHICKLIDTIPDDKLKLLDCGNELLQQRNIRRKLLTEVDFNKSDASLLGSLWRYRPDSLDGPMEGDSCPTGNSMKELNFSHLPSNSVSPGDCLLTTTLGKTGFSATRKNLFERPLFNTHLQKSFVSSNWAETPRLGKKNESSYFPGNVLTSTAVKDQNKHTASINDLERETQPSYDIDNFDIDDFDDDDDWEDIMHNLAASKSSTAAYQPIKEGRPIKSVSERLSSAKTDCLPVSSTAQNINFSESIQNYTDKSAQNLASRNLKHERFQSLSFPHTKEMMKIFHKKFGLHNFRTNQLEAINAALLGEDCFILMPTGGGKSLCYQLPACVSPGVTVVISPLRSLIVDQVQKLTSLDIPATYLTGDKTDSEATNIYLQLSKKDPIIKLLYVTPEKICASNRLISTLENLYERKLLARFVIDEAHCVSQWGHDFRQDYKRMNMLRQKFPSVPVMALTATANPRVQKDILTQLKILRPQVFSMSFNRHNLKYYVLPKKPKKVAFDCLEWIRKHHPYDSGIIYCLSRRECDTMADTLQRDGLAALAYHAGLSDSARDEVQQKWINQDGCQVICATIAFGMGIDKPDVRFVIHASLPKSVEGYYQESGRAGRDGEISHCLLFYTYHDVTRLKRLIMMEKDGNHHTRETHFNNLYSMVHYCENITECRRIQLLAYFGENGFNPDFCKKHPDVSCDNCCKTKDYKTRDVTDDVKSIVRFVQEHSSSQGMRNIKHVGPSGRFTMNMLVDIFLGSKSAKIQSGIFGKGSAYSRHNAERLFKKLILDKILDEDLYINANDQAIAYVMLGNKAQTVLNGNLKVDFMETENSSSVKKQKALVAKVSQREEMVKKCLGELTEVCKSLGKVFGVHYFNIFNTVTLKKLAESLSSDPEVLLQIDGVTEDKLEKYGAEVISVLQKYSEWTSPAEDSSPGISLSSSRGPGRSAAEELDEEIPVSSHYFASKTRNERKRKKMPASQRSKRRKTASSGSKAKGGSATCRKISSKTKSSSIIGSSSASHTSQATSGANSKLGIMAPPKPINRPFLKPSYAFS
Text: Survival of cells and the faithful propagation of the genome depend on elaborate mechanisms of detecting and repairing DNA damage. Treatment of advanced cancer relies on radiation therapy or chemotherapy, which kill cancer cells by causing extensive DNA damage. It is often found, that cancer cells develop resistance to therapy through enhanced activity of DNA repair functions; this has led to an increased interest in developing drugs that interfere with DNA repair, which could sensitize cancer cells to conventional therapy.
This validation qHTS assay pertains to human BLM, which is important in resolving abnormal DNA structures formed during replication or homologous recombination. Shutting down the expression of BLM leads to chromosomal instability and higher radiation sensitivity in cultured cells.
The validation assay was a fluorescence quenching based kinetic qHTS for BLM Helicase DNA unwinding. The activity was measured as ATP-dependent separation of a 20-bp DNA duplex extended by 30-nt single-stranded tails (forked duplex). The forked DNA substrate was tagged with rhodamine fluorophore (carboxytetramethyl rhodamine, TAMRA) and BHQ-2 (Black Hole Quencher 2) dark quencher. Strand separation results in an increase in the fluorescence of TAMRA (excitation 525 nm, emission 598 nm). This substrate construct operates in a red-shifted region where very few compound library members have been noted to fluoresce (PubChem AIDs 593 and 594). An additional feature of the assay is the inclusion of 2.5 ug/ml poly (dIdC), to reduce interference by compounds such as DNA intercalators, a major source of false inhibitors.
Ian Hickson, University of Oxford
Opher Gileadi, Structural Genomics Consortium, University of Oxford
Screening Center PI: Austin, C.P.
Screening Center: NIH Chemical Genomics Center [NCGC]
Three uL of reaction buffer (25 mM Tris-HCl (pH 8.0), 5 mM NaCl, 2 mM MgCl2, 1mM DTT, 0.01% Tween- 20, and 2.5 ug/ml poly(dI-dC), including enzyme (50 nM BLM), were dispensed into a 1536-well Greiner black assay plate via solenoid-valve based nanoliter dispensers. Compounds (23 nl each in columns 5-48) and control (23 nl each in column 2 as dose-response) were transferred via a Kalypsys pintool equipped with a 1536-pin array. The plates were incubated for 15 min at room temperature, and then 1 ul of substrates (200 nM DNA and 2 mM ATP, final concentrations) was added to start the reaction. The plate was transferred into a ViewLux high-throughput CCD imager where the reaction progress was measured in a discontinuous kinetic mode (two reads spaced 2 hours apart, with intermediate room temperature incubation of the covered assay plate) by using standard red-fluorescence optics (excitation filter 525 nm, emission filter 598 nm). Enzyme-free and vehicle (DMSO) controls were included for signal normalization.
Potency means the concentration at half of the fitted maximal effect.

Activity change, negative = inhibition, inactive:
C=CC1=C2C=C(C3CC3)N(C(CO)CO)C=C2C(=O)C(C)(OC(=O)c2ccco2)C1=O (stereo not given) -12.4% [at 12.4 µM]
C[C@@H](O)[C@@H]1NC(=O)[C@H](CCCCN)NC(=O)[C@H](Cc2c[nH]c3ccccc23)NC(=O)[C@H](Cc2ccccc2)NC(=O)[C@H](Cc2ccccc2)NC(=O)[C@H](CC(N)=O)NC(=O)[C@H](CCCCN)NC(=O)[C@@H](NC(=O)[C@@H]2CCCN2)CSSC[C@@H](C(=O)N[C@@H](CCCCN)C(=O)O)NC(=O)[C@H](CO)NC(=O)[C@H](CO)NC(=O)[C@H](Cc2ccccc2)NC1=O (H-PCKNFFWKTFSSCK-OH; disulfide 2-13) 21.2%
COc1ccccc1CNc1ncnc2ccc(-c3c(C)noc3C)cc12 1.02%
CO[C@H]1COC(=O)[C@@H](C)NC(=O)C/C=C\[C@@H](C)[C@H](OC)COC(=O)C/C=C\[C@@H]1C 0.711% [at 12.4 µM]
O=C(c1cc2ccccc2s1)N1CCN(c2ccccn2)CC1 -3.96%
COc1ccc(OCCCn2c(C3CC(=O)N(c4ccc(F)cc4)C3)nc3ccccc32)cc1 (stereo not given) -6.91%
Cc1cc(N(C)C)nc(Cl)n1 2.61%
Cc1ccc(CCNC(=O)C2CCN(c3nnc(-n4cccc4CNc4ccc(C)cc4)s3)CC2)cc1 -9.92%
COC(=O)[C@@H]1CC2=CC(=O)CC[C@]2(C)[C@@]23O[C@@H]2C[C@@]2(C)[C@@H](CC[C@@]24CCC(=O)O4)[C@H]13 4.16%
Cc1ccc(-c2ncc(Cl)cc2-c2ccc(S(C)(=O)=O)cc2)cn1 2.81%
CC(C)C(N)C(=O)OCCOCn1cnc2c(=O)[nH]c(N)nc21 (stereo not given) -7.58%
COc1ccccc1CNC(=O)C(=O)NCC(c1cccs1)S(=O)(=O)c1cccs1 (stereo not given) -2.66%
C=C/C1=C/Cc2ccccc2[C@H](C[N+](=O)[O-])C(C(=O)OC)(C(=O)OC)C1 1.77%
Cc1noc(C)c1-c1ccc2ncnc(NCc3ccc4[nH]ccc4c3)c2c1 2.82%
COC(=O)CC1c2ccccc2C(Cc2ccc(OC)cc2)=C(C)N1C(=O)OC (stereo not given) 1.25% [at 12.4 µM]
C[C@H]1CC[C@H](C(=O)O)N[C@@H]1c1ccc(C#Cc2ccccc2)cc1 6.21% [at 12.4 µM]
O=c1c(CCc2ccccc2)nc2cncnc2n1C1CC1 3%
CN(c1ccccc1)c1nc(N)c([N+](=O)[O-])c(NCc2ccco2)n1 -4.92%
CC(C)C1=CC2=CC[C@H]3[C@](C)(C(=O)O)CCC[C@]3(C)C2CC1 (stereo not given in full) 4.37%
C=CCOC(=O)C(C(C)=O)C(NC(=O)OC)c1ccccc1 (stereo not given) -4.39% [at 12.4 µM]
O=C(NCCSc1ccccc1)c1ccco1 -7.71%
COC(=O)c1ccc(C(NC(=O)OCc2ccccc2)/C(C)=C/[C@@H](C)C(=O)NCc2cc(C)on2)cc1 (stereo not given in full) -7.71%
COC(=O)C(C(=O)OC)[C@@H]1CCCC(=O)C1 -7.4% [at 12.4 µM]
Clc1ccccc1CSc1nncn2c1cc1occc12 -3.01%
COc1ccc(NC(=O)COCc2cc(-c3ccco3)on2)cc1 0.68%
CC1(C)OC2CO[C@]3(COS(N)(=O)=O)OC(C)(C)OC3C2O1 (stereo not given in full) -7.65%
O=C(c1cc(-c2ccc(Cl)cc2)on1)N1CCN(c2ccccc2)CC1 -2.16%
COC(=O)C1=C(C(=O)OC)[C@@H]2N(Cc3ccccc3)c3ccccc3[C@@]23C[C@@H](C(=O)OC)N(S(=O)(=O)c2ccc(C(F)(F)F)cc2)C3=N1 0.18% [at 12.4 µM]
O=P(O)(O)OC[C@H](O)CO -13.5%
Cc1ccc(-c2nnc(SCC(=O)NCc3ccccc3)nc2-c2ccc(C)cc2)cc1 -9.64%
COC1C[C@@H](O[C@@H]2C(C)C(=O)OC(C)C(C)C(O)C(C)C(=O)[C@@]3(CO3)CC(C)C(OC3OC(C)CC(N(C)C)C3O)C2C)OC(C)[C@@H]1O (stereo not given in full) -4.86%
COC(=O)C1=C(C)N(Cc2ccccc2)C2=C3C(=O)N(c4ccccc4)C(=O)C3[C@@](O)(C(=O)OC)C(=O)N2C1c1ccccc1 (stereo not given in full) -3.25% [at 12.4 µM] and -3.97% [at 12.4 µM]
CN1CCCC1CCO[C@@](C)(c1ccccc1)c1ccc(Cl)cc1 (stereo not given in full) -0.377%
CC(=O)OCC(=O)C1CCC2C3CCC4=CC(=O)CC[C@@]4(C)C3CC[C@]12C (stereo not given in full) -10.3%
O=C1CN(Cc2ccccc2)S(=O)(=O)c2ccccc21 -3.21%
O=C(NCc1ccccc1)c1cc(-c2cccc(Cl)c2)on1 -4.2%
CC1CC[C@@]23CCC4(C)[C@@]5(C)CCC6C(C)(C)C(O)CC[C@@]6(C)C5C=C[C@@]4(OC2=O)C3C1C (stereo not given in full) -0.263%
C/C(CCN1CCCCc2nc(C)c(C)cc21)=N\O[C@@H](C)c1cn([C@@H]2COC[C@@H]2O)nn1 3.53% [at 12.4 µM]
O=C(N/N=C/c1ccco1)c1ccc(NC(=O)C2CC2)cc1 -5.07%
COC(C)C(C(=O)OCC1=CCN2CC[C@H](O)[C@@H]12)C(C)C (stereo not given in full) 3%
Cc1noc(C)c1C(=O)NCCc1ccc(S(N)(=O)=O)cc1 -0.714%
CN(C)c1cccc(C(=O)Nc2nc3ccc(S(=O)(=O)NC(C)(C)C)cc3s2)c1 -6.17%
CCOC(=O)C1CCCN(C(=O)c2ccc3c(c2)sc2nc(-c4ccc(CC)cc4)cn23)C1 (stereo not given) -2.58%
COC(=O)N1C(/C=C/C=C/c2ccc(OC)cc2)=Cc2ccccc2C1CC(C)=O (stereo not given) -6.97% [at 12.4 µM]
O=C(O)C[C@@H]1NC(=O)[C@H](Cc2ccccc2)NC1=O 0.405%
CC/C=C\C/C=C\C/C=C\C/C=C\C/C=C\C/C=C\CCC(=O)NC(C)C(=O)O (stereo not given) 3.92%
O=C(c1ccco1)N1CCC[C@@]2(CCN(c3ccccc3)C2)C1 -1.82%
NS(=O)(=O)c1ccc2nc(NC(=O)COc3ccccc3)sc2c1 -2.46%
CCOc1ccc(NC(=O)c2ncoc2-c2ccco2)cc1 -4.8%
C/C=C1\C2C=C(C)CC1(N)c1ccc(=O)[nH]c1C2 (stereo not given) -1.88%
C=C[C@](C)(O)CCC1C(=C)CCC2[C@@](C)(CO)CCC[C@@]12C (stereo not given in full) -2.39%
O=C(O)c1cc(Cl)c(Cl)cc1C(=O)Nc1cccc2ncccc12 -9.89%
O=C(Nc1cccc(F)c1)N1CCC2(CC1)CCN(S(=O)(=O)c1ccccc1)CC2 -3.85%
FC(F)(F)c1ccccc1-c1nc(-n2ccnc2)c2ccccc2n1 -3.83%
COC1[C@H](OC(N)=O)C(O)[C@H](Oc2ccc3c(O)c(NC(=O)c4ccc(O)c(CC=C(C)C)c4)c(=O)oc3c2C)OC1(C)C (stereo not given in full) -11.1%
COc1ccc(-c2nc3ccc(C(=O)NCc4ccc(C)cc4)cc3nc2-c2ccc(OC)cc2)cc1 -3.72%
Clc1ccc(C(Cn2ccnc2)OCc2ccsc2Cl)c(Cl)c1 (stereo not given) -8.4%
C=C1O[C@@](CO)(n2cnc3c(N)ncnc32)[C@H](O)[C@@H]1O 0.613%
CCc1ccc(NC(=O)c2cnc3c(-c4ccccc4)c(C)nn3c2C)cc1 -1.21%
N#Cc1cccc(CS(=O)(=O)c2nnnn2-c2cc(C(F)(F)F)cc(C(F)(F)F)c2)c1 2.23%
Cc1[nH]c2ccccc2c1C(c1ccccc1)c1cccs1 (stereo not given) -2.8%
O=C(N/N=C/c1ccco1)c1csc2c1CCCC2 -12.9%
COc1ccccc1CNc1ccnc(-c2c(C)noc2C)n1 -3.97%
c1ccc2c(Nc3ccncc3)nc(-c3ccc4c(c3)OCO4)nc2c1 -15.1%
C=CCC(C)(O)c1ccco1 (stereo not given) 1.35%
COC(=O)[C@@]1(Cc2ccc(OC)cc2)[C@H]2c3cc(C(=O)N4CCCC4)n(Cc4ccc(C(F)(F)F)nc4)c3C[C@H]2CN1C(=O)c1ccccc1 -17.2%
O=c1c(-c2cc(F)cc(F)c2)nc2cnc(Oc3ccccc3)nc2n1C[C@H]1CCCO1 -7.56%
COc1cc(NS(=O)(=O)c2ccc3c(c2)OCC(C(=O)N2CCCC2)O3)cc(OC)c1 (stereo not given) 0.541%
CC1(C)N=C(SCc2ccccc2Cl)c2ccccc2N1 -0.452%
COc1ccc(S(=O)(=O)c2c(Nc3cccc(Cl)c3)sc(C(=O)c3ccccc3)c2N)cc1 -4.89%
COc1cccc(S(=O)(=O)NCc2ccc(C(=O)NCc3ccccn3)cc2)c1 0.376%
Cc1ccc(-c2cc(C(F)(F)F)c(C#N)c(SCC(=O)Nc3ccccc3)n2)cc1 -0.785%
COC(=O)C(C(=O)OC)[C@@H](NC=O)c1ccccc1 -1.06%

Potency, inactive:
C/C=C(\C)C(=O)OC1C(OC(=O)C2(C)OC2C)c2cc3ccc(=O)oc3cc2OC1(C)C (stereo not given)
CCOC(=O)Cn1c(=O)sc2cccc(Cl)c21

Potency, active:
COc1cccc(Nc2nc(N)c([N+](=O)[O-])c(NCc3ccco3)n2)c1 3.55 µM
O=C(O)C(c1ccccc1)N1C(=O)/C(=C\c2ccc(-c3cccc(Cl)c3)o2)SC1=S (stereo not given) 22.4 µM
CN(C(=O)COC(=O)c1cc(-c2ccco2)nc2ccccc12)C1CCS(=O)(=O)C1 (stereo not given) 3.16 µM
O=C(N/N=C/C=C/c1ccco1)c1cccs1 22.4 µM
Cc1ccc(-c2nn(-c3ccccc3)cc2/C=C2\SC(=S)N(CCCCCC(=O)O)C2=O)o1 28.2 µM
Cc1c(CC(=O)N2CCN(C(=O)C3COc4ccccc4O3)CC2)c(=O)oc2c(O)c(O)ccc12 (stereo not given) 8.91 µM
CCCNC(=O)c1c(N)n(-c2ccc(S(N)(=O)=O)cc2)c2nc3ccccc3nc12 20 µM
Cc1c(S(=O)(=O)O)oc2c1C(=O)C(=O)c1c-2ccc2c1CCCC2(C)C 31.6 µM
N#Cc1c(N2CCCCC2)nc(N)c2c(N)nc(SCC(=O)O)cc12 28.2 µM
Cc1ccc(C(=O)O)cc1-c1ccc(/C=C2\SC(=O)N(CC(=O)Nc3ccc4c(c3)OCO4)C2=O)o1 25.1 µM
